Screening results deposited in PubChem BioAssay by National Center for Advancing Translational Sciences (NCATS).
RORg inh – qHTS for inhibitors of ROR gamma transcriptional activity | Drosophila S2 Gal4-RORgamma UAS-luciferase reporter, 20 h | Potency, µM (highest dose often 53.6 µM), without a hit: at the highest dose activity change, negative = inhibition, most hits filed as inhibitors | actives 5.4% (n = 310,000) | AID 2551, 2010; note: nearly all actives have a fitted effect of over 60% in size
Target sequence (P51450 whole entry, looked up, the tested form may be a part): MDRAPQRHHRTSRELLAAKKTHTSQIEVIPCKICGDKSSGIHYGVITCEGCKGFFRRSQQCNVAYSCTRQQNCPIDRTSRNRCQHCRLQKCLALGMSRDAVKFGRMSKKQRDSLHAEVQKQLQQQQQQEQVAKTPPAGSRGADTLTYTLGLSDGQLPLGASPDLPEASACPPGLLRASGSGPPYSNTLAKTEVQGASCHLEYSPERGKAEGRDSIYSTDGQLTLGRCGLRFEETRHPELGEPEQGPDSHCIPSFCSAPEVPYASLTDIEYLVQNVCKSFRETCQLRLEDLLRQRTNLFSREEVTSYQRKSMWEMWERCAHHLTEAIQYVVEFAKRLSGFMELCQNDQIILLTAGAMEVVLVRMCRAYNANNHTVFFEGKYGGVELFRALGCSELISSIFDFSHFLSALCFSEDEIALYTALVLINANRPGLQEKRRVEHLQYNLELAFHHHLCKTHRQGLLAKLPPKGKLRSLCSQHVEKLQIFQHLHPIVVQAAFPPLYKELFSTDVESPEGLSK
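Luciferase reporter read in Schneider cells carrying Gal4-RORγ (mouse) and UAS-Photinus luciferase; cells given compound 1 h before 700 uM copper sulfate induction, then incubated 20 h at ambient temperature.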
TDP1 inh – qHTS Assay for Inhibitors of Tyrosyl-DNA Phosphodiesterase (TDP1) | recombinant TDP1, AlphaScreen DNA substrate cleavage | actives 0.28% (n = 350,000) | Potency, µM (titrated, usually from 130 µM), inactives show at the top dose activity change, negative = inhibition, most hits filed as inhibitors | Tyrosyl-DNA phosphodiesterase 1 (Homo sapiens), Q9NUW8; note: nearly all actives have a fitted effect of over 40% in size
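AlphaScreen read-out: signal falls as enzyme removes the 3' tyrosine-FITC from a 5'-biotinylated DNA oligo (15 nM, 5 min, RT). Enzyme was E. coli-made recombinant Tdp1 at 1 nM, exposed to compound for 15 min beforehand; beads 10 ug/ml, 10 min.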
DT40 TDP1 CPT – qHTS for Inhibitors of human tyrosyl-DNA phosphodiesterase 1 (TDP1): qHTS in cells in presence of CPT; chicken DT40 Tdp1-/-;hTDP1 cells + 20 nM CPT, ATP luminescence, 48 h; Potency, µM (top dose mostly 46.2 µM), inactives show at the top dose activity change, negative = growth inhibition, hits mostly inhibitors; actives 12% (n = 420,000); AID 686979, 2013; note: nearly all actives have a fitted effect of over 55% in size
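Chicken DT40 Tdp1-/- cells stably complemented with human TDP1 were seeded at 400 cells/well in medium containing 20 nM camptothecin, exposed to pin-transferred compounds, and grown at 37 °C for at least 48 hr. Viability was read as ATP luminescence.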
Gal4-VP16 FLuc – VP16 counterscreen qHTS for inhibitors of ROR gamma transcriptional activity | Potency, µM (series often up to 53.6 µM), for inactives: at the highest dose activity, negative = inhibition, usual class: inhibitors | Drosophila S2 Gal4-VP16 UAS-luciferase, luminescence, 20 h | actives 3.5% (n = 310,000);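 note: Gal4-VP16 expression switched on by copper sulfate through the metallothionein promoter; nearly all actives have a fitted effect of over 50% in size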
TDP1 cell noCPT – qHTS for Inhibitors of human tyrosyl-DNA phosphodiesterase 1 (TDP1): qHTS in cells in absence of CPT | actives 15% (n = 420,000) | DT40 Tdp1-/- hTDP1 cells, no CPT, ATP luminescence, 48 h | Potency, µM (top dose mostly 46.2 µM), without a hit: at the highest dose activity change, negative = growth inhibition, hits mostly inhibitors; note: nearly all actives have a fitted effect of over 55% in size
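Cells were dispensed at 400 per well, compounds added by pin tool, plates incubated ≥48 hr at 37 °C, then CellTiter-Glo added for 30 min at room temperature before luminescence reading. Line: DT40 Tdp1-/- complemented with hTDP1; camptothecin omitted.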
* = called active by the depositor; ! = a repeat was not active; [ ] = another dose, or the depositor's remark. A selection: hits, their analogues and other compounds. The true share with any hit is near 19%. Calls come from the whole dose curve; as a rule, active = well fitted curve in the direction sought with a large enough effect; inconclusive = small, poorly fitted or top-dose-only effect, or another doubt; inactive = no such curve, though single readings can be large; an effect the other way counts as inactive or inconclusive. % is set by controls: 0 for no effect and ±100 for the full control effect; potency is the fitted concentration of half-maximal effect.

How did C[C@H](CO)N1C[C@H](C)[C@@H](CN(C)Cc2ccc(-c3ccccc3)cc2)Oc2c(NC(=O)Nc3ccc(C(F)(F)F)cc3)cccc2C1=O do in these assays?
TDP1 inh: -12%; DT40 TDP1 CPT: 8.2µM*; TDP1 cell noCPT: inconclusive

How did COc1ccc(C(c2c(NC(C)=O)sc3c2CCCC3)N2CCN(CCO)CC2)cc1OC (centres undefined) do in these assays?
RORg inh: -3%; TDP1 inh: 10%; DT40 TDP1 CPT: -18%; Gal4-VP16 FLuc: -24%; TDP1 cell noCPT: -26%

Results for Cc1nnc(NC(=O)C2CCCCC2)s1 ?
RORg inh: -2%; TDP1 inh: 0%; DT40 TDP1 CPT: -3%; Gal4-VP16 FLuc: 7%; TDP1 cell noCPT: -4%

Results for CC(=O)c1cc(CN2CCCCC2)cc(OC(C)C)c1 ?
RORg inh: 2%; TDP1 inh: 3%; DT40 TDP1 CPT: -9%; Gal4-VP16 FLuc: 6%; TDP1 cell noCPT: 6%

Results for CCc1ccc(/C(C)=N/NC(=O)c2c[nH]c3ccccc23)s1 ?
RORg inh: -25%; TDP1 inh: 2%; DT40 TDP1 CPT: inconclusive; Gal4-VP16 FLuc: 2%; TDP1 cell noCPT: -20%

How did CC(C)(CNC(=O)c1cccc(F)c1)CNC(=O)c1cccc(F)c1 do in these assays?
DT40 TDP1 CPT: inconclusive; TDP1 cell noCPT: 18µM*

Results for COc1ccc(N2C(N)=NC(N)=NC23CCCC3)cc1 ?
RORg inh: 3%; TDP1 inh: 7%; DT40 TDP1 CPT: inconclusive; Gal4-VP16 FLuc: 0%; TDP1 cell noCPT: 1.5µM*

What do the screens show for `Cc1cc(C(=O)NCC2CCC3(CCN(Cc4ccccc4C)CC3)O2)n(C)n1` (centres undefined)?
DT40 TDP1 CPT: -26%; TDP1 cell noCPT: -16%

How did CC(C)=CCC/C(C)=C/C(N)=O do in these assays?
RORg inh: 6%; TDP1 inh: 3%; DT40 TDP1 CPT: 28%; Gal4-VP16 FLuc: 4%; TDP1 cell noCPT: -22%

What do the screens show for `Cc1nc(NCc2c(C)nn(C)c2Cl)sc1-c1ccn(CC2COc3ccccc3O2)n1` (centres undefined)?
DT40 TDP1 CPT: 16µM*; TDP1 cell noCPT: 21µM*

How did Cc1ccc(CNC(=O)c2ccc3c(c2)N(Cc2cccc(C)c2)C(=O)CS3)cc1 do in these assays?
TDP1 inh: -3%; DT40 TDP1 CPT: inconclusive; TDP1 cell noCPT: 21µM*

How did O=C(CCNC(=O)c1ccco1)Nc1ccc(F)c(Cl)c1 do in these assays?
RORg inh: -2%; TDP1 inh: 6%; DT40 TDP1 CPT: -5%; Gal4-VP16 FLuc: 7%; TDP1 cell noCPT: -15%

Results for Cc1c(OC(C)C(=O)NCc2ccncc2)ccc2c3c(c(=O)oc12)CCC3 (centres undefined) ?
RORg inh: inconclusive; TDP1 inh: 3%; DT40 TDP1 CPT: inconclusive; Gal4-VP16 FLuc: -24%; TDP1 cell noCPT: inconclusive

Results for O=C(NCc1ccco1)/C(=C/c1ccc(F)cc1)NC(=O)c1ccccc1 ?
RORg inh: 2%; TDP1 inh: 8%; DT40 TDP1 CPT: 1%; Gal4-VP16 FLuc: -8%; TDP1 cell noCPT: 3%

Results for CCOC(=O)C1(CC2CCCCO2)CCN(Cc2cc3ccccc3[nH]2)CC1 (centres undefined) ?
RORg inh: -35%; TDP1 inh: 0%; DT40 TDP1 CPT: inconclusive; Gal4-VP16 FLuc: inconclusive; TDP1 cell noCPT: 16µM*

Results for CC(C)(C)n1cn[nH]c1=S ?
RORg inh: 11µM*; TDP1 inh: inconclusive; DT40 TDP1 CPT: 4%; Gal4-VP16 FLuc: -13%; TDP1 cell noCPT: -6%

Results for Cc1cc(NC(=O)CS(=O)(=O)c2cn(Cc3cccc(Cl)c3)c3ccccc23)no1 ?
DT40 TDP1 CPT: 26µM*; TDP1 cell noCPT: 21µM*

How did Cc1csc2c(NC3CCN(Cc4ccccc4)CC3)ncnc12 do in these assays?
RORg inh: 32%; TDP1 inh: 4%; DT40 TDP1 CPT: 23µM*; Gal4-VP16 FLuc: -27%; TDP1 cell noCPT: 16µM*

What do the screens show for `COc1ccc(NC(=O)CSc2nc(-c3cc(OC)c(OC)c(OC)c3)[nH]c2-c2ccc(F)cc2)cc1`?
TDP1 inh: -2%[12.3 µM]; DT40 TDP1 CPT: inconclusive; TDP1 cell noCPT: 23µM*

How did COc1ccc(/C=N/NC(=O)c2ccco2)cc1Cn1nc(C)cc1C do in these assays?
RORg inh: -42%; TDP1 inh: -2%; DT40 TDP1 CPT: -2%; Gal4-VP16 FLuc: -1%; TDP1 cell noCPT: -21%

What do the screens show for `CN(C)/C=N/c1c(C#N)cnn1-c1ncnc2sc(-c3ccccc3)cc12`?
RORg inh: 18%; TDP1 inh: 3%; DT40 TDP1 CPT: 21µM*; Gal4-VP16 FLuc: 2%; TDP1 cell noCPT: 18µM*

What do the screens show for `O=C(COC(=O)C1(c2ccccc2)CC1)N1CCN(c2ccc(F)cc2)CC1`?
RORg inh: 35%; TDP1 inh: 0%; DT40 TDP1 CPT: inconclusive; Gal4-VP16 FLuc: -6%; TDP1 cell noCPT: inconclusive

Results for O=C(CN1CCCC1)Nc1ccc(-c2nc3cc(NC(=O)CN4CCCC4)ccc3o2)cc1 ?
RORg inh: -16%; TDP1 inh: -10%; DT40 TDP1 CPT: 18µM*; Gal4-VP16 FLuc: -19%; TDP1 cell noCPT: 12µM*

What do the screens show for `Cc1ccc2nc(-c3cccc(S(=O)(=O)N4CCCC4)c3)cn2c1`?
RORg inh: -19%; TDP1 inh: 1%; DT40 TDP1 CPT: -5%; Gal4-VP16 FLuc: inconclusive; TDP1 cell noCPT: -3%

Results for Cc1ccc(C)c(-c2cc(C(=O)NN3CCOCC3)c3ccccc3n2)c1 ?
RORg inh: -30%; TDP1 inh: -3%; DT40 TDP1 CPT: -7%; Gal4-VP16 FLuc: 2%; TDP1 cell noCPT: inconclusive

What do the screens show for `CCOc1c(Br)cc(CNc2ncn[nH]2)cc1OC`?
RORg inh: -4%; TDP1 inh: 0%; DT40 TDP1 CPT: 13%; Gal4-VP16 FLuc: 1%[0.365 µM]; TDP1 cell noCPT: -26%

Results for COc1cc([N+](=O)[O-])ccc1NC(=O)Nc1ccc2c(c1)OCCO2 ?
RORg inh: 12%; TDP1 inh: 5%; DT40 TDP1 CPT: inconclusive; Gal4-VP16 FLuc: -5%; TDP1 cell noCPT: inconclusive

How did Fc1ccc(CCN2CCN=C2Nc2ccccc2)cc1 do in these assays?
TDP1 inh: 1%; DT40 TDP1 CPT: -4%; TDP1 cell noCPT: -7%

What do the screens show for `C=C1C(=O)OC2C[C@@]3(C)CCCC(C)C3=CC12` (some centres undefined)?
RORg inh: 10µM*; TDP1 inh: -6%[56.1 µM]; DT40 TDP1 CPT: inconclusive; Gal4-VP16 FLuc: inconclusive; TDP1 cell noCPT: 10µM*
